Source: PubChem BioAssay (National Center for Advancing Translational Sciences (NCATS))
Pf growth 96h: P. falciparum growth inhibition at 96 hour, primary screen for plastid delayed-death inhibitors | P. falciparum luciferase reporter growth, 96 h | Potency, µM (doses to about 28.7 µM), for inactives: at the highest dose activity change, negative = inhibition, actives largely listed as inhibitors | 320,000 tested, 6.9% active | AID 504834; also: potency is read from the fitted curve at half-maximal effect; % is scaled to controls: 0 for no effect and ±100 for the full control effect
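Plates of compound plus infected erythrocytes (2% hematocrit, 0.05% parasitemia final) incubate 96 hours, 37 C, 5% CO2. Detection reagent added; reduced luminescence from the parasites' luciferase reporter flags inhibition.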
NS1 function inh: influenza NS1 inhibition | AID 2326 | 270,000 tested, 0.4% active | Potency, µM (series often up to 46.1 µM), for inactives: top-dose activity, positive = more growth; calls by dose curve; also: potency is read from the fitted curve at half-maximal effect; actives are rising curves; nearly all actives have a fitted effect of over 50% in size
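OD600 was taken as the measure of yeast growth restored by compound in an NS1-expressing S. cerevisiae strain. Cells had been washed out of glucose medium and diluted 1:100 into galactose -URA medium, pH 6.0.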
Pf growth 48h: inhibits P. falciparum growth in the first generation, 48 h. AID 504832. 310,000 tested, 5.9% active. Potency, µM (series often up to 28.7 µM), without a hit: top-dose activity change, negative = inhibition, actives largely listed as inhibitors. P. falciparum luciferase growth in erythrocytes, 48 h; also: potency is read from the fitted curve at half-maximal effect; % is scaled to controls: 0 for no effect and ±100 for the full control effect
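First compound was added to culture medium, then infected red cells at 0.1% parasitemia and 2% hematocrit (final). After incubation at 37 C under 5% CO2, luciferase detection reagent was dispensed and light output recorded.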
CHX counter: counter-screen hit for Shiga toxin inhibitors, cycloheximide | AID 2314 | max response, % | cell reporter, cycloheximide protein synthesis inhibition counterscreen | 300,000 tested, 12% active; in the data active = max response mostly above about 13%, no sharp cut-off; inactive = mostly below about 14%; also: read at 38.3 µM for the half of the compounds with a filed dose; 0% is about no effect
Shiga toxin inh: Shiga toxin inhibition; inhibition, % at 38.7 µM; 290,000 tested, 9.2% active; AID 2315; Vero cells, Shiga toxin protein synthesis inhibition reporter; in the data active = inhibition mostly above about 28%, no sharp cut-off; inactive = mostly below about 43%; also: 0% is about no effect
* hit, by the source's call; i = inactive; ? = inconclusive; · = not tested or not shown; ! = a repeat was not active; [ ] = dose if it differs, or a comment. Most compounds without a hit are left out; they make up all but 21% or so of the library. Unless noted, calls follow the shape of the dose curve; as a rule, active = well fitted inhibition curve with a large enough effect; inconclusive = small, poorly fitted or top-dose-only effect, or another doubt; inactive = no such curve, though single readings can be large or run the other way.

SMILES | Pf growth 96h | NS1 function inh | Pf growth 48h | CHX counter | Shiga toxin inh
O=C(CSc1cccc[n+]1[O-])N1CCCc2ccccc21 | -15% | · | 13% | 23* | 15
Cc1nn(-c2ccccc2)nc1C(=O)Nc1ccc2c(c1)OCCO2 | 0% | -33% | 36% | -2 | 6
CC[n+]1c(/C=C/N(C)c2ccccc2)sc2ccc(Cl)cc21 | 0.13µM* | -38% | 0.1µM* | -2 | 2
COc1ccc(OC)c(NC(=O)CN(Cc2ccc(F)cc2)C2CCCCC2)c1 | ? | -10% | 4.7µM* | -4 | 12
COc1ccc(OC)c(Nc2nc(N)nc(-c3cc4ccccc4o3)n2)c1 | · | -15% | ? | -1 | 0
CC(C#Cc1c([C@@H](C)Oc2ccccc2)nnn1Cc1ccccc1)Oc1ccccc1 (stereo not given in full) | 9.3µM* | 0% | 12µM* | 9 | -3
CC(C)CCOc1cccc(OCC(=O)Nc2ccncc2)c1 | 25% | -109% | 5% | -4 | -6
CC1(C)CCC(=O)N2CC[C@H]3C[C@H](OC(=O)Nc4ccccc4)C[C@@H]1[C@H]32 | 50% | -35% | 130% | 36* | 39*
C/C(=N\Nc1cccc([N+](=O)[O-])c1)c1cc(F)ccc1O | 45% | 3% | 27% | 47* | 109*
CSc1nc(Oc2ccccc2)c2sccc2n1 | -7% | -15% | -1% | 0 | -3
CCc1c(C)nc2c(C#N)c[nH]n2c1=O | 0.52µM* | 1% | -2% | -4 | -9
Cc1cc(C)c2c(CN3CCN(C)CC3)cc(=O)oc2c1 | · | -2% | 20% | -1 | -16
Cc1nc(N2CCN(c3ccccc3O)CC2)c2c(-c3ccccc3)csc2n1 | ? | 8% | 13µM* | 8 | -10
CCOC(=O)/C=C1\CC(C(=O)OCC)Oc2ccccc21 (stereo not given) | · | · | · | 16 | i
Cc1ccc(CCN2CC(C(=O)NCCC(C)C)CC2=O)cc1 (stereo not given) | 10% | 3% | -20%[0.00184 µM] | -5 | -10
Cc1cc(Cl)c2oc(C(=O)N(C)CC3CCOCC3)c(C)c2c1 | ? | -21% | 49% | 38* | 71*
Cc1sc(NC(=O)c2cccc(N3C(=O)CCC3=O)c2)nc1-c1ccccc1 | 30% | · | ? | · | ·
CC(=O)Nc1cc2c(cc1NC(=O)Cn1nc(-c3ccc4c(c3)OCCO4)ccc1=O)OCCO2 | 9.3µM* | 19% | · | 13 | -10
Cc1ccc(C)c(NC(=O)COC(=O)COc2cccc3c2OC(C)(C)C3)c1 | -1% | · | ? | · | ·
CCCn1c(SCC(=O)Nc2ccc(NC(=O)CC)cc2)nc2c1c(=O)n(C)c(=O)n2C | -3% | ? | ? | -7 | -8
CC(C(=O)N1CCN(c2ccc(Cl)cc2)CC1)c1ncc(C(F)(F)F)cc1Cl (stereo not given) | -3% | -46% | -2% | -3 | -16
CN(CCCC(=O)Nc1ccc(Br)cc1F)S(=O)(=O)c1ccccc1 | 6.6µM* | -22% | -4% | 7 | 20
NNC1=N[C@H]2CS(=O)(=O)C[C@H]2S1 | -16% | 14% | 22% | -4 | -10
O=c1c2c3c(sc2n(CCN2CCCCC2)c(=O)n1Cc1ccco1)CCCCC3 | 2.6µM* | 4% | · | 8 | -5
CCOC(=O)C1(Cc2cccc(OC)c2)CCN(Cc2cc(OC)ccc2OC)CC1 | 10µM* | -2% | ? | -1 | -3
SMILES | Pf growth 96h | NS1 function inh | Pf growth 48h | CHX counter | Shiga toxin inh
CC(C)Oc1cccc(C(=O)Nc2ccc(N3CCN(C)CC3)cc2)c1 | ? | 14% | 24% | 26* | ·
CCOC(=O)c1ccc(COC(=O)c2ccc3c(c2)-c2ccccc2C3=O)cc1 | 79% | 6% | 51% | -3 | -11
O=C(CNCC1CCCO1)Nc1ccc([N+](=O)[O-])cc1C(=O)Nc1ccccc1F (stereo not given) | 5.9µM* | -1% | ? | -1 | -2
CCOc1ccc(NC(=O)CN(C)C(=O)C2CCN(c3ncnc4sc(C)c(C)c34)CC2)cc1OCC | ? | -27% | ? | -3 | -16
O=C(O)c1nccnc1C(=O)N1CCN(c2ccccc2)CC1 | 22% | 14% | 11% | -4 | -3
Cc1c(C(=O)Nc2ccc(S(=O)(=O)N(C)C3CCN(C)CC3)cc2)oc2ccccc12 | ? | · | 4.7µM* | · | ·
Cn1nnnc1NCc1cccc(Cl)c1Cl | -11% | 0% | 1% | -3 | -8
Cc1ccc(S(=O)(=O)N(Cc2cc3cccc(C)c3[nH]c2=O)c2ccccc2)cc1 | -23% | 6% | 7% | -2 | 7
Cc1cc(C(=O)OCC(=O)N2c3ccccc3CC2C)c(C)o1 (stereo not given) | -2% | -1% | ? | 12 | 36*
S=C(Nc1ccc(Cl)cc1)N1CCCCC1 | 22% | 18% | 28% | 13* | 28
CN1C(=O)/C(=C/c2cccn2-c2ccc3ccccc3c2)C(=O)NC1=S | -9% | -59% | -5% | 14 | -7
COc1cccc(N2CCN(C3C4CC5CC(C4)CC3C5)CC2)c1 (stereo not given) | · | 1% | · | 22* | 52
CCN(C(=O)COC(=O)c1ccccc1NCCO)C1CCS(=O)(=O)C1 (stereo not given) | 16% | · | -17% | · | ·
Cc1cc(N2CCC(C)CC2)nc(-n2nc(C)cc2C)n1 | · | -3% | 0.74µM* | -1 | -9
CCCC(=O)N1CCN(c2nc3ccccc3s2)CC1 | 268% | -13% | 21% | 42* | 42*
Cc1c(NC(=O)/C=C/c2ccc(S(=O)(=O)N3CCOCC3)cc2)c(=O)n(-c2ccccc2)n1C | 15% | · | 4% | -2 | -5
Cc1cc(NC(=O)c2ccc(COc3ccc(Cl)c(C)c3)o2)no1 | 9.3µM* | 10% | -9% | 8 | -4
O=C(O)c1ccc(Nc2nc(-c3cccnc3)nc3ccccc23)cc1 | 31% | 12% | 20% | -3 | -3
COc1ccc(CNC(=O)CN2C(=O)CC(c3ccccc3)=Nc3ccccc32)cc1 | -3% | -3% | 1% | 8 | -24
CCOC(=O)CC(NC(=O)c1ccco1)c1ccc(C)cc1 (stereo not given) | 6.6µM* | -3% | 3% | -1 | 12
